Screening data (PubChem BioAssay)
HCMV antiviral = blocks human cytomegalovirus replication. HFF cells, HCMV-luciferase reporter, 72 h; stronger effect = lower value. 410,000 compounds, 4.5% hits. activity change, negative = inhibition, % at 57.5 µM; in the data active = activity change below about -60%; inconclusive = no clear call, values can overlap the other calls; inactive = above about -39%; also: % is scaled to controls: 0 for no effect and ±100 for the full control effect
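HFF cells seeded 16 h at 37C, treated with compounds, infected with luciferase-reporter HCMV at MOI 1 PFU/cell; luciferase read at 72 h post infection, normalized to buffer-only and Salinomycin controls.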
Lassa entry inh = inhibitors of Lassa virus binding or cell entry; Lassa virus pseudotype entry inhibition, cell reporter; 300,000 compounds, 1.2% hits; AID 540256; Potency, µM (titrated, usually from 37.9 µM), inactives show top-dose activity change, negative = inhibition, usual class: inhibitors; calls by dose curve; tested in HEK293 cells; also: potency is read from the fitted curve at half-maximal effect; % is scaled to controls: 0 for no effect and ±100 for the full control effect; nearly all actives have a fitted effect of over 50% in size
HCV inh = HCV inhibition; Potency, µM (top dose mostly 41.8 µM), inactives show top-dose activity change, negative = inhibition, most hits filed as inhibitors; 340,000 compounds, 3.4% hits; Huh7.5.1 HCVcc-Cre infection, luciferase reporter, 44 h; AID 651820; active = well fitted inhibition curve with a large enough effect; inconclusive = small, poorly fitted or top-dose-only effect, or another doubt; inactive = no such curve, though single readings can be large or run the other way; also: potency is read from the fitted curve at half-maximal effect; % is scaled to controls: 0 for no effect and ±100 for the full control effect
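Seed cells (1,000/well) for 4 h; treat with compound and infect with HCVcc-Cre, moi about 0.5. Incubate 44 h, then detect luciferase activity.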
Marburg entry inh = blocks Marburg virus binding to or entry into cells | Marburg virus pseudotyped entry inhibition, cell reporter | Potency, µM (titrated, usually from 37.8 µM), for inactives: at the highest dose activity change, negative = inhibition, actives largely listed as inhibitors | 300,000 compounds, 1.8% hits | AID 540276; calls by dose curve; tested in HEK293 cells; also: potency is read from the fitted curve at half-maximal effect; % is scaled to controls: 0 for no effect and ±100 for the full control effect
SARS PLpro yeast = SARS-CoV PLP inhibition in yeast; Potency, µM (titrated, usually from 32.9 µM), inactives show top-dose activity, positive = growth rescue, usual class: activators; AID 485353; S. cerevisiae expressing SARS-CoV PLpro, growth rescue; 330,000 compounds, 0.19% hits; calls by dose curve; also: potency is read from the fitted curve at half-maximal effect; 0% is about no effect; nearly all actives have a fitted effect of over 55% in size
FMDV antiviral = foot and mouth disease virus antiviral activity; FMDV antiviral cell-based qHTS; Potency, µM (top dose mostly 57.9 µM), without a hit: at the highest dose activity change, negative = inhibition, most hits filed as inhibitors; 410,000 compounds, 1.2% hits; calls by dose curve; tested in HEK293T cells; also: read-out not given here; potency is read from the fitted curve at half-maximal effect; % is scaled to controls: 0 for no effect and ±100 for the full control effect; nearly all actives have a fitted effect of over 45% in size
An asterisk follows results filed as active; ? = inconclusive; nt = no result shown; [ ] = remark or other dose. Most compounds without a hit are left out; they make up all but 8% or so of the library.

SMILES | HCMV antiviral | Lassa entry inh | HCV inh | Marburg entry inh | SARS PLpro yeast | FMDV antiviral
O=C(C1CCC1)N1CCN(c2ccnc3cc(Cl)ccc23)CC1 | -87.4* | nt | ? | nt | 0.9% | -25.2%
CCOc1ccc2nc(N3CCC(C(=O)N4CCN(c5ncccn5)CC4)CC3)sc2c1 | 19.7 | nt | -11.1% | nt | -1.7% | ?
O=C(COc1ccc(C(=S)N2CCCC2)cc1)Nc1ccccc1C(F)(F)F | -65.4* | ? | -18.3% | 16.2% | 12.4% | 0.0%
COc1cc(/C=N/Nc2nc(C)nc3c2cnn3-c2ccccc2)ccc1O | -34.3 | ? | 11.2µM* | 11.2µM* | 0.0% | -1.3%
Cc1nc(C)c(CC(=O)N2CCOc3ccc(CN4CCOCC4)cc3C2)s1 | nt | nt | nt | nt | nt | -9.4%
CCCCC(=O)c1c(O)c2ccccc2oc1=O | 0.0 | 4.4% | -3.7% | -0.4% | -32.1% | 11.3%
Cc1cnc(SCC2CCCO2)nc1C1CCCN(Cc2cc3c(cc2Cl)OCO3)C1 (centres undefined) | nt | nt | nt | nt | nt | -14.4%
COc1ccc(NC(=O)[C@@H](NC(=O)c2ccccc2)C(C)C)cc1S(=O)(=O)N1CCCCC1 | 5.6 | -2.1% | -8.2% | 0.112µM* | -5.6% | -5.0%
CCC(C)NC(=O)CCC(=O)N1Cc2ccccc2Oc2ncccc21 (centres undefined) | 20.2 | 3.1%[46.1 µM] | nt | nt | nt | -5.6%
Cc1ccc(/C=N/Nc2ccc3ccccc3n2)o1 | -79.0* | 5.01µM* | -29.7% | 1.26µM* | -2.6% | -17.0%
c1ccc(CNc2ccnc(-c3ccoc3)n2)cc1 | nt | nt | nt | nt | nt | -1.3%
COc1cc(NC(=O)c2ccccc2F)ccc1NC(=O)c1ccccc1Cl | ? | -10.0%[46.1 µM] | ? | -3.6%[46.1 µM] | -0.8% | 4.8%
Cc1cc(Cl)ccc1NC(=S)NCC(C)C | -73.4* | 0.1% | -5.0% | ? | ? | 23.3%
N#Cc1nc(-c2cccs2)oc1NCc1ccc(Cl)cc1 | -33.0 | 0.7% | 10µM* | -3.2% | 5.7% | 11.6%
Cc1ccc(/C=N/Nc2cn[nH]c(=O)n2)o1 | ? | 15.3%[46.1 µM] | 19.9% | -9.7%[46.1 µM] | -0.2% | 24.4%
CCCCC(=O)N(C)c1c(CC)nc2c(OCC3CCCCC3)cccn12 | -63.9* | nt | nt | nt | nt | 0.0%
Cc1cc[n+](CC(=O)c2ccc(NC(=O)c3ccccc3)cc2)c2ccccc12 | -97.4* | nt | -12.0% | nt | 1.1% | ?
COc1cc(CNC(=O)c2cc(C(=O)NCc3cc(OC)cc(OC)c3)n(C)n2)cc(OC)c1 | -13.1 | 3.4% | -25.4% | -2.4% | -7.1% | -28.0%
COc1cc2ccccc2c2c1CCCC2=O | -5.7 | ? | 12.6µM* | 4.9% | -26.1% | -2.0%
COc1ccc(C(O)c2ncc(-c3ccccc3Cl)[nH]2)cc1 (centres undefined) | -73.6* | nt | nt | nt | nt | 38.1%
COc1ccc(-c2nc3ccccn3c2Cl)cc1 | -33.6 | 3.55µM* | ? | ? | -4.6% | ?
Cc1oc(-c2ccc(Cl)cc2)nc1CSCC(=O)NC1CCN(Cc2ccccc2)CC1 | -84.8* | ? | 3.98µM* | ? | ? | ?
COc1ccc(N2CCN(c3ncnc4c3cnn4-c3ccc(C)c(Cl)c3)CC2)cc1 | -38.6 | 19.8%[46.1 µM] | nt | nt | nt | -1.1%
COc1ccc(C(=O)Nc2nnc(C)s2)cc1S(=O)(=O)N1CCOCC1 | 11.7 | nt | ? | nt | -0.6% | -14.5%
O=C(CSc1nnc(-c2ccco2)c(-c2ccco2)n1)Nc1ccccc1 | 59.8 | -10.8% | ? | -3.2% | -0.6% | -10.3%
SMILES | HCMV antiviral | Lassa entry inh | HCV inh | Marburg entry inh | SARS PLpro yeast | FMDV antiviral
O=C(N/N=C/c1ccoc1)c1ccc(Cl)cc1 | -74.6* | nt | 1.3% | nt | 1.6% | 0.0%
COc1ccc(NC(=O)c2cncc(Br)c2)cc1S(=O)(=O)N1CCCCC1 | ? | ? | ? | ? | -4.5% | 20µM*
CCO[C@@H]1OC(C(=O)NCc2nc3ccccc3[nH]2)=C[C@H](C(C)(C)C)[C@H]1CCCO | -79.9* | nt | -8.6% | nt | nt | -28.9%
OCCC1CN(Cc2cnc(-c3ccccc3)s2)CCN1C1CCCC1 (centres undefined) | -65.6* | 0.3% | ? | ? | 0.3% | -26.8%
O=C(O)c1ccc(N/N=C/c2c[nH]c3ccccc23)cc1 | -65.0* | nt | 12.7% | nt | -2.3% | 6.31µM*
CC(C)c1nc(NCc2ccccc2)c(C#N)c2c1CCCC2 | 2.6 | 11.2% | -0.4% | -3.5% | 2.9% | -21.3%
NC(=S)Nc1cccc2cc3ccccc3cc12 | -105.4* | 22.7% | ? | 11.9% | -47.9% | 53.7%
CS(=O)(=O)c1cccc(C(=O)Nc2ccc(S(=O)(=O)N3CCCCC3)cc2)c1 | -63.3* | 1.2% | 4.47µM* | 3.6% | -3.2% | -14.3%
O=C(Cc1ccccc1)NC(=S)Nc1ccc2oc(-c3ccccc3)nc2c1 | 2.9 | nt | 0.6% | nt | -7.7% | nt
Cc1ccc2nc(N3CCC(C(=O)N4CCC5(CC4)OCCO5)CC3)sc2c1 | 1.7 | -24.6% | ? | 7.94µM* | 28.4% | -14.5%
C=CCN(C(=O)c1csnn1)C(C(=O)NC(C)(C)C)c1ccncc1 (centres undefined) | -5.8 | 10.0%[46.1 µM] | 17.7% | ? | -0.7% | -5.5%
CCOc1ccc(S(=O)(=O)Nc2cccc(OC)c2)cc1 | ? | -16.1% | 10µM* | ? | -6.5% | 43.7%
CC(C)N(C(=S)Nc1cccc(S(=O)(=O)N(C)C)c1)c1ccccc1 | -39.6 | nt | -14.8% | -2.9% | 0.4% | -19.0%
CC(C)(C)OC(=O)N1CCC(c2c(C(=O)NC3CCCCC3)cnn2-c2ccc(F)cc2F)CC1 | 0.0 | ? | nt | nt | nt | -8.4%
Oc1ccccc1 | -20.6 | nt | nt | nt | nt | nt
Cc1cnc(NC(=O)c2ccc(OCC3CCCO3)cc2)s1 (centres undefined) | 17.3 | 1.78µM* | -19.5% | ? | 0.4% | -83.1%
Cc1ccc(S(=O)(=O)NC2CCCCC2)c(C)c1NS(C)(=O)=O | 17.1 | 22.3% | 8.0% | -14.4%[46.1 µM] | 0.0% | 8.0%
O=C(O)c1cn(-c2ccccc2)nc1-c1ccncc1 | 37.2 | 7.3% | 5.4% | 22.6%[46.1 µM] | -1.8% | 9.6%
COc1cc(=O)n2c(c1C(=O)N(C)Cc1nonc1C)CCN(C(=O)c1cccc(C)c1C)CC2 | nt | nt | nt | nt | nt | 13.0%
Cc1ccc2c(c1)c(C)c(C)n2CC(O)Cn1nc(C)cc1C (centres undefined) | -20.8 | -0.1% | -16.6% | -5.0% | 1.8% | 5.0%
